{"source": "PubChem BioAssay AID602313", "about": "(National Center for Advancing Translational Sciences (NCATS), 2012)", "note": "Hit rate of the full screen: of about 390,000 compounds, about 760 (0.19%) were called active. A call without a number means that no potency is given here. Another 3% or so got no clear call; they are omitted. The sample holds actives, similar compounds and a random draw of the others, so the mix is not that of the screen. Calls come from the whole dose curve; as a rule, active = well fitted inhibition curve with a large enough effect; inconclusive = small, poorly fitted or top-dose-only effect; inactive = flat fitted curve, though single readings scatter. Potency is the fitted concentration of half-maximal effect.", "data": [{"assay": "qHTS for Inhibitors of Vif-A3F Interactions: qHTS; note: nearly all actives have a fitted effect of over 65% in size", "settings": "HeLa A3F-eYFP + Vif (tagged APOBEC3F with the HIV-1 protein that degrades it), YFP fluorescence increase; series mostly up to 46.1 µM", "outline": "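HeLa cells stably expressing A3F-eYFP plus Vif, plated and incubated overnight at 37 deg C, then exposed to compounds overnight at 37 deg C. Blocked degradation read as raised yellow fluorescence (Ex 488/Em 500-530).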", "values": [{"smiles": "CCN(Cc1ccccc1)C(=O)c1cn(-c2cccc(OC)c2)c(=O)c2ccccc12", "Potency": "inactive"}, {"smiles": "Cc1ccc(CSCC(=O)N(C)CC(=O)Nc2cccc(F)c2)cc1", "Potency": "inactive"}, {"smiles": "COc1ccccc1NC(=O)CSc1oc(-c2ccco2)nc1S(=O)(=O)c1ccc(Br)cc1", "Potency": "inactive"}, {"smiles": "CCOC(=O)c1cc(-c2ccccc2)n(-c2cccc(C(=O)Nc3cc(OC)cc(OC)c3)c2)c1C", "Potency": "inactive"}, {"smiles": "CCCOc1ccc(-c2cccc(NS(=O)(=O)c3ccccc3)c2)nn1", "Potency": "inactive"}, {"smiles": "Cn1c(COc2ccccc2C(C)(C)C)nc2ccccc21", "Potency": "inactive"}, {"smiles": "CCCCN(CC)C(=O)c1c[nH]c2ccc(S(=O)(=O)Nc3cccc(OC)c3)cc2c1=O", "Potency": "inactive"}, {"smiles": "Cn1c(SCC(=O)N2CCCc3ccccc32)nc2ccccc2c1=O", "Potency": "inactive"}, {"smiles": "Cc1cccn2c(=O)c(C(=O)NC(C)c3ccccc3)cnc12", "note": "(stereo not given)", "Potency": "inactive"}, {"smiles": "Cc1ccc(-c2noc(-c3nnn(-c4cccc(C(F)(F)F)c4)c3N)n2)cc1", "Potency": "inactive"}, {"smiles": "Cn1c(=O)c2c(SCC(=O)NCC3CCCO3)nc(-c3ccccc3F)nc2n(C)c1=O", "note": "(stereo not given)", "Potency": "inactive"}, {"smiles": "Cc1ccccc1Cn1nc(C)c(NC(=O)c2cc(-c3ccc(F)cc3)on2)c1C", "Potency": "inactive"}, {"smiles": "Cc1[nH]c2ccccc2c1C(c1ccccc1)c1cccs1", "note": "(stereo not given)", "Potency": "inactive"}, {"smiles": "Cc1ccc(Cn2c(CCCNC(=O)C3CCCCC3)nc3ccccc32)cc1", "Potency": "inactive"}, {"smiles": "CCCN1CCN(CCCNC(=O)Cn2nc(CC)n3c(cc4occc43)c2=O)CC1", "Potency": "inactive"}, {"smiles": "Oc1[nH]c2ccccc2c1N=Nc1c(F)c(F)c(F)c(F)c1F", "Potency": "25.1 µM (active)"}, {"smiles": "Cn1ccc2cc(S(=O)(=O)N3CCCC(C(=O)NCc4ccccc4F)C3)ccc21", "note": "(stereo not given)", "Potency": "inactive"}, {"smiles": "Cc1ccc(NC(=O)CSc2nc3c([nH]c4ccccc43)c(=O)n2-c2ccccc2)c(C)c1", "Potency": "inactive"}, {"smiles": "CC(=O)c1ccc(NC(c2ccc(F)cc2)c2nnc(-c3ccccc3)o2)cc1", "note": "(stereo not given)", "Potency": "inactive"}, {"smiles": "CSc1ccc(NC(=O)Cn2nnnc2-c2ccccc2F)cc1", "Potency": "inactive"}, {"smiles": "Cc1oc2ncnc(N3CCCCC3)c2c1C(=O)N1CCN(c2cccc(Cl)c2)CC1", "Potency": "inactive"}, {"smiles": "Cc1cn(C)c(CC(=O)NCc2ccc(Cl)cc2)c1C(=O)O", "Potency": "inactive"}, {"smiles": "CCOC(=O)C(Cc1ccccc1)NC(=O)CCc1c(C)nc2c(c(C)nn2-c2ccc(C)c(C)c2)c1C", "note": "(stereo not given)", "Potency": "inactive"}, {"smiles": "CCN1CCN(CCCNC(=O)c2cnn(-c3ccc(C)cc3C)c2C2CCN(C(=O)OC(C)(C)C)CC2)CC1", "Potency": "inactive"}, {"smiles": "COC(=O)c1cnc(Nc2cc(C)ccc2OC)c2ccccc12", "Potency": "31.6 µM (active)"}, {"smiles": "COc1ccc(Nc2ncc(C(=O)Nc3cc(C)ccc3OC)c3ccccc23)cc1", "Potency": "inactive"}, {"smiles": "CCCCn1c(N)c(N(CCC(C)C)C(=O)c2ccc([N+](=O)[O-])o2)c(=O)[nH]c1=O", "Potency": "10 µM (active)"}, {"smiles": "C[n+]1ccc(/C=C/c2c[nH]c3ccccc23)cc1", "Potency": "10 µM (active)"}, {"smiles": "COCCNc1nc(-c2ccccc2)nc2c1oc1ccccc12", "Potency": "inactive"}, {"smiles": "COc1ccc(C2CC(c3cccs3)=Nc3ccccc3S2)cc1OC", "note": "(stereo not given)", "Potency": "inactive"}, {"smiles": "COc1cc(/C=C(\\C#N)c2nc3ccccc3[nH]2)ccc1O", "Potency": "12.6 µM (active)"}, {"smiles": "CCOC(=O)c1cc2n(c1N)-c1ccccc1C2=O", "Potency": "7.08 µM (active)"}, {"smiles": "CCOC(=O)c1c(N)n(-c2cccc(C)c2C)c2nc3ccccc3nc12", "Potency": "inactive"}, {"smiles": "N#Cc1nc(/C=C/c2ccc(F)cc2)oc1NCc1ccc(F)cc1", "Potency": "inactive"}, {"smiles": "O=C(COc1ccccc1F)Nc1ccc(C(=O)OCc2cc(=O)n3nc(C4CC4)sc3n2)cc1", "Potency": "inactive"}, {"smiles": "COc1ccc(NC(=O)c2cnc(Nc3ccc(C)c(Cl)c3)c3ccccc23)cc1OC", "Potency": "inactive"}, {"smiles": "COc1cccc(CNC(=O)c2cc(=O)[nH]c3ccc(S(=O)(=O)N4CCCCC4)cc23)c1", "Potency": "inactive"}, {"smiles": "Fc1ccc(CN2CCc3nc(Nc4ccccc4)ncc3C2)cc1F", "Potency": "inactive"}, {"smiles": "NNC(=O)c1oc2nc(-c3ccccc3)cc(-c3ccco3)c2c1N", "Potency": "11.2 µM (active)"}, {"smiles": "Cc1ccccc1NC(=O)COc1cccc2c1CCNC2=O", "Potency": "inactive"}, {"smiles": "N#CCSc1ccccc1NC(=O)CN1C(=O)NC(CCc2ccccc2)C1=O", "note": "(stereo not given)", "Potency": "25.1 µM (active)"}, {"smiles": "Cc1ccc(NC2=C(c3ccc(C(F)(F)F)cc3)C(=O)c3ccccc32)cc1F", "Potency": "inactive"}, {"smiles": "Cc1cc(NC(=O)CN2C(=O)NC(CCc3ccccc3)C2=O)no1", "note": "(stereo not given)", "Potency": "inactive"}, {"smiles": "CCOc1ccc(NC(=O)c2c(NC(=O)Cc3ccccc3)sc3c2CCCCC3)cc1", "Potency": "inactive"}, {"smiles": "COc1ccc(C)cc1N(CC(=O)N1CCC(C)CC1)S(=O)(=O)c1ccc(C)cc1", "Potency": "inactive"}, {"smiles": "COc1ccc(CNC(=O)c2cc3cccc(OC)c3oc2=O)cc1", "Potency": "inactive"}, {"smiles": "CCOC(=O)c1cccc(NC(=O)c2cc(S(=O)(=O)N3CCCC(C)C3)cn2C)c1", "note": "(stereo not given)", "Potency": "inactive"}, {"smiles": "CCOC(=O)c1nnn(CC(=O)Nc2cccc(F)c2)c1C(=O)OCC", "Potency": "inactive"}, {"smiles": "C=CCNC(=S)N/N=C/c1ccc(C)s1", "Potency": "inactive"}, {"smiles": "COc1ccc(-c2nc3cnccn3c2NC2CCCCC2)cc1-c1cccc(Cl)c1", "Potency": "22.4 µM (active)"}, {"smiles": "Cc1cc(C)cc(NC(c2nnc(-c3cccc(F)c3)o2)c2ccc(F)cc2Cl)c1", "note": "(stereo not given)", "Potency": "inactive"}, {"smiles": "O=C(Cn1nc(C(F)(F)F)c2c1CCCC2)Nc1ccc(Cl)cc1", "Potency": "inactive"}, {"smiles": "CCOc1ccccc1NC(=O)Cn1nnc(C(=O)Nc2ccc(C)c(C)c2)c1N", "Potency": "inactive"}, {"smiles": "CCCN(CCC)CCCNC(=O)Cn1ncc2c3ccccc3n(Cc3ccccc3)c2c1=O", "Potency": "inactive"}, {"smiles": "CCN(CC)C(=O)CSC(Nc1cccc(F)c1)=C(C#N)C#N", "Potency": "10 µM (active)"}, {"smiles": "COc1ccc(/C=C/c2nc(C#N)c(NCc3ccc(F)cc3)o2)cc1OC", "Potency": "inactive"}, {"smiles": "Cc1nn(CC(=O)N2CCN(c3cccc(C(F)(F)F)c3)CC2)c(=O)c2cc3sccc3n12", "Potency": "inactive"}, {"smiles": "CC(=O)N/C(=N/c1nc(C)cc(C)n1)Nc1ccc(F)cc1F", "Potency": "inactive"}, {"smiles": "Cc1cc(C(=O)Nc2cccc(C(F)(F)F)c2)c2c(C)nn(-c3cccc(F)c3)c2n1", "Potency": "inactive"}, {"smiles": "COc1ccccc1NC(=O)CN1C(=O)c2ccccc2Sc2ccc(C(=O)N3CCCC3)cc21", "Potency": "inactive"}, {"smiles": "O=C1CCCc2cc(S(=O)(=O)N3CCCC(C(=O)NCc4ccccc4)C3)ccc2N1", "note": "(stereo not given)", "Potency": "inactive"}, {"smiles": "O=C(COc1ccc(Cl)cc1)Nc1ccccc1OCc1cc(=O)n2ccccc2n1", "Potency": "inactive"}, {"smiles": "Cc1cccc(-c2nnc(SCC(=O)N3CCCc4ccccc43)o2)c1", "Potency": "inactive"}, {"smiles": "CCOC(=O)CCCNC(=O)CN1C(=O)NC(CCc2ccccc2)C1=O", "note": "(stereo not given)", "Potency": "inactive"}, {"smiles": "Cc1ccc(C(=O)C(=S)N2CCOCC2)cc1", "Potency": "inactive"}]}]}
